High-throughput results: PubChem BioAssay, National Center for Advancing Translational Sciences (NCATS)
D1 antagonist: blocks dopamine activation of the human D1 receptor; P21728; HEK293 TREx D1 cells, calcium flux, dopamine EC80; active compounds read low; activity change, negative = inhibition, % at 10 µM; 360,000 compounds, 3.2% hits; in the data active = activity change below about -30%; note: % is set by controls: 0 for no effect and ±100 for the full control effect
Target sequence (P21728 whole entry, looked up): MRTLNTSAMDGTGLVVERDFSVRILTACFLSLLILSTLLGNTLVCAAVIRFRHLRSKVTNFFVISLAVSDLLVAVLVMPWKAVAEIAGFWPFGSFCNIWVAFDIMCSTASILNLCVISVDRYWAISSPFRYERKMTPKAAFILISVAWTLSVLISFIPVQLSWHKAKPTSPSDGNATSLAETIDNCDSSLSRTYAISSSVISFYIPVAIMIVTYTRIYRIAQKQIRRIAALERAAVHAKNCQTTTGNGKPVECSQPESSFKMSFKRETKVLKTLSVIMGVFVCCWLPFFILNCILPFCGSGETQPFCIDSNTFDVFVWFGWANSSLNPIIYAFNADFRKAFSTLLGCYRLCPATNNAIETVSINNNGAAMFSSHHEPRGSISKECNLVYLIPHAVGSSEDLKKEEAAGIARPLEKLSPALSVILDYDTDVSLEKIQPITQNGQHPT
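Calcium flux readout: force-coupled, inducible Hek293 Trex D1 line, cells induced overnight at 30 C with tetracycline, dye-loaded 30–90 min at RT. Antagonism scored against EC80 dopamine challenge given 180 s after compound.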
TRHR agonist: agonists of human TRH receptor; TRHR cells, calcium flux fluo-8, FDSS agonist mode; activation, % at 2 µM; 360,000 compounds, 0.18% hits; AID 493084; note: 0% is about no effect
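TRHR-expressing cells, plated overnight in medium with 10% serum, were loaded with fluo-8 calcium dye at room temperature. After a 10 s baseline, library compound was pin-added and calcium release was recorded kinetically (ex 480/em 530) as agonist response.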
D1 potentiator: potentiators of human D1 dopamine receptor | 360,000 compounds, 0.036% hits | potentiation, % at 10 µM | P21728 | HEK293 TREx D1 cells, calcium flux, dopamine EC20 potentiation; in the data active = potentiation above about 30%; note: 0% is about no effect
D1 agonist: human D1 receptor agonism. HEK293 T-REx D1 cells, calcium flux, agonist mode. activation, % at 2 µM. 360,000 compounds, 1% hits. AID 504660; note: 0% is about no effect
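Inducible HEK293 T-REx D1 cells, force-coupled to calcium signalling, were plated at 4000 cells/well with tetracycline and held overnight at 30 C. After no-wash calcium dye loading, compound-evoked calcium rise over 180 s flagged agonists.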
TRHR enhancer: allosterically enhances the human TRH receptor; enhancement, % at 2 µM; TRHR cells, fluo-8 calcium fluorescence, EC20 TRH enhancement; 360,000 compounds, 0.66% hits; P34981; AID 493056; in the data active = enhancement above about 30%; note: 0% is about no effect
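Enhancer read-out: after compound pinning and an initial kinetic agonist-mode read, an EC20 of TRH (10 nM final) was injected and fluo-8 calcium signal (Ex 480/Em 530) followed at 1 s/cycle for 100 cycles in TRHR-expressing cells.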
* marks the source's active call; other numbers are inactive results; / = not tested or not shown; ! = a repeat was not active. The list is not random: actives were taken first. Their share in the collection is about 4.7%. Cut-off read from the data, not from the text of the source, unless noted: active = activation above about 30%; inactive = the rest.

SMILES | D1 antagonist | TRHR agonist | D1 potentiator | D1 agonist | TRHR enhancer
CC(C)OC(=O)c1cccc(NC(=O)Cn2nnc3sc4c(c3c2=O)CCCC4)c1 | -8.1 | 0.0 | 8.2 | 0.0 | 2.5
Cc1cc2c(s1)c1cnn(Cc3cc(F)c(F)c(F)c3F)c(=O)c1n2C | -10.5 | 0.0 | 13.3 | -1.6 | 1.6
CCn1cc(C(=O)NCCCN2CCCC(C)C2)c(=O)c2cc(S(=O)(=O)N(C)C3CCCCC3)ccc21 (stereo not given) | -78.5*! | 0.2 | 6.8 | -0.2 | -4.2
Cc1cccc(CN2C(=O)c3ccccc3Sc3ccc(C(=O)NCc4cccs4)cc32)c1 | 16.8 | 0.8 | -0.8 | 4.7 | -3.2
CCc1ccccc1NC(=O)c1cc(S(=O)(=O)N2CCCc3ccccc32)ccc1F | 6.1 | 1.1 | -1.5 | 5.8 | 11.0
Cc1cc2c(s1)c1cnn(Cc3cc(C(F)(F)F)ccc3F)c(=O)c1n2C | 21.3 | -0.1 | -4.3 | 5.1 | 0.5
Cc1ccc(Cn2nnc(C(=O)Nc3cccc(C)c3C)c2N)cc1 | -13.6 | 12.7 | -5.5 | 94.1* | -5.9
COc1ccccc1-c1nn(CCC(=O)Nc2ccc(C)cc2)c2nc(C)cc(C)c12 | -0.7 | -1.3 | -3.4 | 4.4 | -2.6
CCN(CC)S(=O)(=O)c1ccc(NC(=O)COC(=O)CNS(=O)(=O)/C=C/c2ccccc2)cc1 | -30.9* | -1.0 | -5.7 | 6.3 | 7.4
CCc1ccc(N2C(=O)CS(=O)(=O)C23C(=O)N(Cc2ccccc2F)c2ccccc23)cc1 (stereo not given) | -14.5 | 0.6 | -1.0 | 6.3 | 3.5
N#C/C(=C(/O)c1ccc(Cl)cc1)c1nc2ccccc2[nH]1 | 9.1 | 0.2 | 8.2 | 3.0 | -2.6
CCc1ccc(NC(=O)CSc2nc3c(sc4ccccc43)c(=O)n2CCCOC)cc1 | 1.6 | -0.1 | 0.8 | 0.9 | 5.9
CCn1c(N2CCN(C(=O)NC3CCCCC3)CC2)nc2ccccc21 | 1.8 | 0.1 | -1.4 | -1.1 | -7.1
CC1CN(c2ccc([N+](=O)[O-])c(NCCOc3ccccc3)c2)CCN1 (stereo not given) | -20.0 | 4.2 | -9.6 | 32.4* | -3.0
COc1ccc(CCNC(=O)c2c(C)noc2C)cc1 | -42.9* | 1.1 | -2.6 | 2.8 | -4.1
Cc1cccc(COC(=O)Nc2ccc(NC(=O)c3ccccc3Cl)cc2)c1 | -56.2* | 0.2 | -8.2 | 8.9 | 7.3
Cc1ccc(C)c(CSc2nc3ncccc3[nH]2)c1 | 0.2 | -0.8 | 2.5 | -0.1 | 2.4
CCOC(=O)Cn1c(=N)n(CCOc2ccc(OC)cc2)c2ccccc21 | 4.3 | 2.2 | -1.8 | 10.8 | -4.3
Cc1cc(CNC(=O)COc2ccc(F)cc2)c2ccccc2n1 | 11.9 | -0.8 | -9.6 | 8.7 | -1.4
CC(=O)c1ccc(N2C(=O)Nc3ccccc3S2(=O)=O)cc1 | 16.0 | 0.3 | -0.8 | 5.6 | 2.0
O=C(NCCCN1CCN(c2ccccc2F)CC1)C1COc2ccccc2C1 (stereo not given) | -34.4* | 0.1 | -4.5 | 5.6 | -1.4
Cc1cc(C)c(NC(=O)C2CCCN2C)c(C)c1 (stereo not given) | -35.1* | 0.6 | -10.1 | 2.0 | -5.7
CC(=O)c1ccc(N2CCN(c3ncnc4c3cnn4-c3cc(Cl)ccc3C)CC2)cc1 | -1.7 | -0.1 | 1.4 | 0.6 | 6.9
CCc1ccc2occ(CC(=O)NCc3ccccc3)c2c1 | -12.9 | -1.3 | -0.3 | 49.0* | 10.2
CN(C)CC/C=C1\c2ccccc2Sc2ccc(Cl)cc21 | -81.9* | 0.6 | -3.0 | 22.4 | -0.9
SMILES | D1 antagonist | TRHR agonist | D1 potentiator | D1 agonist | TRHR enhancer
CCOC(=O)c1ccccc1NC(=O)CN(c1cc(C(F)(F)F)ccc1Cl)S(C)(=O)=O | 15.8 | -0.1 | -0.4 | 6.7 | 0.7
N#C/C(=C(\O)c1cc(Cl)sc1Cl)c1nc2ccccc2[nH]1 | -18.7 | -0.9 | -6.8 | 35.1* | 4.0
CC(Sc1nc(=O)cc(N)n1CCc1ccccc1)C(=O)Nc1ccc(Cl)cc1 (stereo not given) | -33.4* | 0.5 | -1.8 | 16.3 | 6.8
Cc1ccc(NC(=O)C2CCCN(S(=O)(=O)c3c(C)nn(C)c3C)C2)c(C)c1 (stereo not given) | -2.2 | 0.5 | 5.3 | -1.0 | 8.4
COc1cc(/C=C/C(=O)OCC(=O)Nc2cc(S(=O)(=O)N(C)C)ccc2Cl)ccc1O | 5.9 | -1.6 | -3.0 | 6.8 | -1.8
CCn1nc(NC(=O)COC)c2cc3cccc(C)c3nc21 | -81.0* | -0.8 | -3.5 | 2.5 | 1.2
O=C(Nc1nc2c(s1)CCCC2)c1ccc(N2C(=O)CCC2=O)cc1 | -71.0* | 0.1 | -7.1 | 2.9 | 25.2
Cc1ccc(Nc2ncnc3c2cnn3-c2ccccc2)c(C)c1 | 9.8 | 1.2 | -2.6 | 2.9 | -1.8
COc1cccc(-c2cc(C(=O)Nc3cc(Cl)ccc3O)on2)c1 | -13.8 | -0.9 | -2.9 | 3.3 | 5.9
CC(=O)c1cccc(NC(=O)CSc2ccc(-c3ccco3)nn2)c1 | -56.5* | -0.5 | -9.0 | 0.7 | -1.4
Cc1oc2ccc(O)c(CN(C)Cc3ccccc3)c2c1C(=O)Nc1cccc(C(F)(F)F)c1 | 8.3 | -1.2 | -2.7 | 1.2 | 3.1
CCOc1ccc(C(=O)Nc2ccc3nn(-c4ccc(OC)c(Cl)c4)nc3c2)cc1 | 6.4 | -0.1 | -2.1 | 4.0 | -0.9
O=C(CN1C(=O)CCSc2ccc(S(=O)(=O)N3CCCC3)cc21)Nc1cccc(F)c1 | 17.2 | -0.1 | 0.8 | -0.7 | -2.8
Cc1cc(C)n2ncc(C(=O)Nc3ccc(Cl)c(Cl)c3)c2n1 | -4.6 | 0.7 | 3.0 | -1.2 | 2.6
CC1=C(c2ccc(C)cc2)S(=O)(=O)N(Cc2ccc(C(=O)Nc3ccc(F)cc3C)cc2)C1=O | 9.4 | -0.4 | -2.4 | -0.2 | 5.6
Cc1cc2c(cc1S(=O)(=O)N(CCO)Cc1ccccc1)OCC(=O)N2 | 6.4 | 0.4 | -3.6 | 3.2 | 0.7
CN(C)c1ccc(-c2nc(-c3ccccn3)no2)cc1[N+](=O)[O-] | -38.6* | 0.1 | -2.5 | 9.5 | -7.3
Cc1ccc(C2CC(c3ccco3)=NN2S(C)(=O)=O)cc1 (stereo not given) | -35.1* | -0.6 | -3.1 | 1.0 | 0.1
CCOc1ccc2[nH]c(=O)c(CN(CCN3CCOCC3)Cc3nnnn3C(C)(C)CC)cc2c1 | -4.7 | 0.2 | 3.9 | 0.8 | 30.2*
CC(C)c1ccc(OCc2ccc(C(=O)N3CCCC3)o2)cc1 | -33.8* | -1.8 | / | 69.6* | 2.9
CC1CCC/C(=N/Nc2ccc([N+](=O)[O-])cc2[N+](=O)[O-])C1 (stereo not given) | -32.1* | 0.2 | -0.8 | 7.4 | 2.1
Cc1cc(Nc2ccc(F)cc2F)nc(-n2nc(C)cc2C)n1 | -22.8 | 0.1 | 1.4 | 0.8 | -5.1
CCc1ccc(NC(=O)CSc2nc3c([nH]c4ccccc43)c(=O)n2C)cc1 | 10.1 | 0.2 | -4.0 | 0.2 | -6.5
O=C1Nc2ccccc2C12OCCCO2 | -43.7* | 0.0 | -3.0 | 3.3 | -7.3
COCCN(C(=O)COC(=O)c1cc2c(s1)CCCC2)c1c(N)n(Cc2ccccc2)c(=O)[nH]c1=O | 3.4 | -0.1 | -4.8 | -1.7 | -4.8
